From PubChem
Only a selection was taken, and hits are over-represented in it overall.
TTR transcr act: activators of transthyretin transcription; SH-SY5Y TTR promoter Gaussia luciferase, luminescence; 100% = recombinant luciferase protein wells; activation, % at 16.7 µM; actives 1.3% (n = 92,000); AID 1117267;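 active = activation above the mean of all tested compounds plus 3 SD, cut at about 9.5% in these data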;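 note: cells exposed to compounds for one day before reading; 0% = median of all test compound wells on the plate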
HuH7 TTR inh: counter-screen for TTR activators: TTR transcription inhibitors in HuH7 cells; shares compounds with TTR transcr act; HuH7 TTR promoter-Gaussia luciferase reporter, luminescence; inhibition, % at 16.7 µM; actives 4% (n = 1,100);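 active = average inhibition above the solvent-only control wells' mean plus 3 SD, cut at about 15% in these data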;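 note: 0% = cells with DMSO only and 100% = cells with inhibitor control FD; inhibitors lower well luminescence so higher value means more inhibition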
TTR up confirm: confirmation of human transthyretin transcription activators. activation, % at 16.7 µM. AID 1117280. shares compounds with TTR transcr act. SHSY5Y TTR promoter Gaussia luciferase, luminescence; 100% = purified Lucia enzyme wells, no cells. 1,100 tested, under 10 active;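 active = mean activation above a set limit taken from the earlier primary screen, cut at about 11% in these data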;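 note: 0% = DMSO-treated cells and 100% = recombinant Lucia luciferase without cells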
* = called active by the depositor.

SMILES	TTR transcr act	others
CCn1c(CN2CCOCC2)nnc1SCC(=O)Nc1cccc(C)c1	21*	HuH7 TTR inh=-17;TTR up confirm=-1
COc1ccc(NC(=O)c2cc(-c3ccc(OC)c(OC)c3)on2)cc1OC	0
CCC(CO)Nc1ccn2nc(-c3ccccc3)cc2n1 (stereo not given)	26*	HuH7 TTR inh=-2;TTR up confirm=0
COC(=O)[C@]12C[C@H](CC(=O)NCc3cccc(C(F)(F)F)c3)C(=O)N(Cc3ccc(Cl)cc3Cl)C1=C[C@H](C1CCCC1)O[C@@H]2C	0
CCCC[C@H]1C2CC(OC(=O)Nc3ccccc3C(F)(F)F)C(C2)[C@H]2CCCCN21 (stereo not given in full)	-1
CCc1nc(C)c(C(=O)N2CCCC(C(=O)Nc3cccc(-c4cccc(C)c4)c3)C2)o1 (stereo not given)	-2
COc1ccc(CSc2nncn2C)cc1F	-2
COC(=O)[C@]12C[C@H](CC(=O)N3CCCC3)C(=O)N(Cc3cccc4ccccc34)C1=C[C@H](COCc1ccccc1)O[C@@H]2C	-2
CCOC(=O)[C@]12CCCC=C1N(CCCOC)C(=O)[C@@H]2CC(=O)NCCCCc1ccccc1	-1
Cc1nn(C(C)C(=O)NCCCN(Cc2ccccc2)C(C)C)c(=O)c2c1sc1ccccc12 (stereo not given)	10*	HuH7 TTR inh=-15;TTR up confirm=2
COc1ccc(C2Nc3ccccc3C(=O)N2Cc2cccnc2)cc1COc1c(C)cccc1C (stereo not given)	-2
O=C(NCc1ccco1)c1cc(-c2ccccc2)nn1CC1CC(c2cccnc2)=NO1 (stereo not given)	10*	HuH7 TTR inh=-10;TTR up confirm=0
C[C@@H]1CN([C@H](C)CO)C(=O)c2cc(Br)cnc2O[C@H]1CN(C)Cc1ccccc1F	2
C#CCOCCOCCOCCNc1nc(N2CCN(C(=O)[C@H](CCC(=O)O)n3cc([C@@H](N)CC(N)=O)nn3)CC2)nc(N2CCN(C(=O)[C@H](CCC(=O)O)n3cc([C@@H](N)CC(N)=O)nn3)CC2)n1	0
O=C(NC1CCCCN(Cc2ccc(Cl)cc2)C1=O)c1cccc(C(F)(F)F)c1 (stereo not given)	4
CN(C)c1cccc(-c2cnc(N3CCC(C(N)=O)CC3)s2)c1	3
O=C(c1ccc(F)cc1)c1cnc(Nc2ccccc2)s1	15*	HuH7 TTR inh=-5;TTR up confirm=0
CCOC(=O)[C@@]12CCC3=C1N(CCC3)C(=O)[C@H](CC(=O)N1CCOCC1)C2	-1
O=C(NNc1nc2ccccc2nc1C(F)(F)F)c1ccccc1	10*	HuH7 TTR inh=-10;TTR up confirm=-1
O=C(NCC(c1ccccc1)c1ccccc1)[C@H](Cc1ccccc1)NC1(C(=O)NC2CCCCC2)CCCCCC1	2
O=C(OCC#CCSc1nnc(-c2cccc3ccccc23)o1)c1ccsc1	-1
Cc1cccc(NC(=O)CN(CC2CCCO2)C(=O)c2oc3ccc(F)cc3c2C)c1C (stereo not given)	7
COc1ccc(S[C@]2(C(=O)N3CCOCC3)CC(=O)N(c3ccc(Cl)cc3)[C@@H]2c2ccc(OC)cc2)cc1	-1
O=C(O)CSc1cnc2ccccc2n1	8
O=S(=O)(c1ccccc1)N1CCN(S(=O)(=O)c2ccc3c(c2)OCCO3)CC1	0
SMILES	TTR transcr act	others
O=C(OCc1ccccc1)[C@H](Cc1ccccc1)NC(=O)[C@@H]1CC=C[C@@H]2CCN(Cc3ccccc3)C(=O)[C@@H]21	0
CN1/C(=C/C2CC(=O)N(c3cccc4ccccc34)C2=O)C(C)(C)c2ccccc21 (stereo not given)	-2
COc1cc(S(=O)(=O)NC2CCCCC2C)ccc1-n1cnnn1 (stereo not given)	14*	HuH7 TTR inh=-11;TTR up confirm=0
CC(C)(c1ccccc1)c1ccc(OCCn2cnc3ccccc3c2=O)cc1	0
CCCCn1nc2cc(C(=O)NCCc3cccs3)ccc2c1OCC	-4
COc1cc(NC(=O)NC2CCCCN(Cc3ccc(Cl)cc3)C2=O)cc(OC)c1 (stereo not given)	2
COc1ccc(S(=O)(=O)Nc2ccccc2)cc1OC	0
CN1CCN(c2nc(-c3cccs3)nc3ccccc23)CC1	-1
Cc1cc(C)c(C(=O)C[n+]2cccc(C(N)=O)c2)c(C)c1	14*	HuH7 TTR inh=-9;TTR up confirm=0
CCN1C(=O)[C@H]2[C@H]3CN=C(SCc4ccc(C)cc4)N3[C@@](Cc3ccccc3)(C(=O)OC)[C@H]2C1=O	24*	HuH7 TTR inh=-2;TTR up confirm=3
C/C(=N\NC(=O)c1ccc(N(C)C)cc1)c1cccnc1	0
COc1ccccc1CN[C@@H]1CC[C@@]23CCCN2C(=O)CCC[C@H]3C1	2
COc1ccccc1NS(=O)(=O)c1cc(NC(=O)CCNC(C)=O)ccc1C	-1
Cc1c(Br)c(C(F)(F)F)nn1CC(=O)NCc1ccco1	0
S=c1[nH]nc(-c2ccccc2)n1Cc1ccccc1	6
O=C(Nc1ccc(C(O)(C(F)(F)F)C(F)(F)F)cc1)c1ccc(F)cc1F	0
O=S1(=O)c2c(NCc3ccco3)cccc2Oc2ccccc2CN1Cc1cn(Cc2ccc(Cl)cc2)nn1	1
CS(=O)(=O)N1c2ccccc2C[C@H]1Cc1cc2ccccc2o1	-1
CCOC(=O)Cn1c(=O)oc2cc(S(=O)(=O)N(CCN(C)C)Cc3ccccc3)ccc21	0
Cc1c(-c2ccccc2Cl)nc2ccccc2c1C(=O)O	0
Cc1cccc(C(=O)c2ccccc2C(=O)O)c1	11*	HuH7 TTR inh=-7;TTR up confirm=1
CCOC(=O)/C=C/C(=O)Nc1ccc(S(=O)(=O)Nc2cc(OC)nc(OC)n2)cc1	0
CC1CCC2(CC1)CCC2NCc1ccc(Cl)c(Cl)c1 (stereo not given)	0
Cc1cc([N+](=O)[O-])nn1CC(=O)Nc1ccc(F)cc1	1
CC1CN(C(=O)c2ccccc2OCc2ccccc2Cl)CC(C)O1 (stereo not given)	-1
SMILES	TTR transcr act	others
O=C(Nc1ccc(C(O)(C(F)(F)F)C(F)(F)F)cc1)c1ccc(Cl)cc1	-2
Cc1cc(C)c(OCCNCc2ccccc2)c(C)c1	13*	HuH7 TTR inh=-11;TTR up confirm=1
c1ccc(-c2nc3c(ccc4ccccc43)[nH]2)nc1	-4
C#CCOCCOCCOCCNc1nc(N2CCN(C(=O)[C@H](CCCCN)n3cc([C@@H](N)C(C)CC)nn3)CC2)nc(N2CCN(C(=O)[C@H](CCCCN)n3cc([C@@H](N)C(C)CC)nn3)CC2)n1 (stereo not given in full)	0
O=C(NCc1cccc(Cl)c1)c1ccc(-c2csnn2)cc1	0
Cc1cc(Cl)cc(C)c1OCCNCc1ccccc1	-2
COC(=O)Cn1c(=O)c(C)nc2ccccc21	0
O=C(NCCCc1ccccc1)[C@H](CO)NC1(C(=O)NCCc2c[nH]c3ccccc23)CCCCC1	2
Cc1ccc(S(=O)(=O)NCC2CN(S(=O)(=O)c3ccc(C)cc3)c3ccccc3C(=O)N2c2ccc(F)cc2)cc1 (stereo not given)	0
COCCCNCCCCOc1ccc(OCc2ccccc2)cc1	34*	HuH7 TTR inh=-11;TTR up confirm=0
O=C1C2C3C=CC(C4CC34)C2C(=O)N1c1cccc2ccccc12 (stereo not given)	-2
C[C@H]1C2CC(OC(=O)Nc3ccc4c(c3)OCO4)C(C2)[C@H]2CCCCN21 (stereo not given in full)	0
CC1(C(=O)NCc2ccccc2)CCC(=O)N1CC(F)(F)F (stereo not given)	2
C=CCN1C(=O)[C@H](CC(=O)NCCC(C)C)[C@@]2(C(=O)OCC)CCCC=C12	0
